HT1080 IDH1KD tx – toxicity to HT-1080 IDH1 knockdown cells (counter line). HT-1080 IDH1 knockdown viability, ATP luminescence, 48 h. Potency, µM (top dose mostly 46.1 µM), for inactives: top-dose activity, negative = toxicity, most hits filed as cytotoxic. 360,000 tested, 2% active. AID 686971;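 note: potency is the fitted concentration of half-maximal effect; 0% = DMSO wells and -100% = cell-free medium wells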
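After a 2 h attachment period, IDH1KD HT-1080 cells took pin-transferred compound for 48 h at 37 °C; ATP-based luminescence after 10 min room-temperature reagent incubation reported viability.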
KB-3-1 tox – KB-3-1 parental cell cytotoxicity; Potency, µM (highest dose often 46.1 µM), hits mostly cytotoxic; 400,000 tested, 1.4% active; KB-3-1 viability, CellTiter-Glo ATP luminescence, 72 h; note: potency is the fitted concentration of half-maximal effect; nearly all actives have a fitted effect of over 60% in size
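KB-3-1 cells, DMEM (no phenol red) + 10% FBS; compound by pin transfer, 72 h, 37 °C. Readout: CellTiter-Glo luminescence after 10 min. Data normalized, curve-fitted.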
KB-V1 MDR tox – kills drug-selected multidrug resistant KB-V1 cells; KB-V1 MDR cells viability, CellTiter-Glo, 72 h; 400,000 tested, 3.4% active; Potency, µM (series often up to 46.1 µM), actives largely listed as cytotoxic; AID 1347076; note: potency is the fitted concentration of half-maximal effect; nearly all actives have a fitted effect of over 60% in size
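Cells of the MDR subline KB-V1 are plated, dosed with compound at multiple concentrations, and incubated 72 h at 37 degrees C; CellTiter-Glo is then added and luminescence read after 10 min.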
IL-1B inflam inh – inflammasome signaling inhibition, IL-1 beta readout. activity change, % at 57.5 µM. AID 743279. 360,000 tested, 4.7% active. THP-1 LPS/ATP IL-1B secretion, AlphaLISA, 16 h; hits give low values; in the data active = activity change below about -50%; inconclusive = mostly about -30% to -49%
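Secreted IL-1B measured by AlphaLISA bead assay after 16 h compound exposure of THP-1 cells; compounds (final up to 57.5 uM) added 1 h before LPS (250 ng/mL) and ATP (1.25 mM) stimulation; lower signal means less secretion.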
HT1080-NT tox – kills 2HG-producing HT-1080-NT fibrosarcoma cells | HT-1080-NT fibrosarcoma viability, CellTiter-Glo ATP luminescence, 48 h | Potency, µM (top dose mostly 46.1 µM), for inactives: at the highest dose activity, negative = less viability, hits mostly cytotoxic | 360,000 tested, 1.6% active;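 note: NT is the 2HG producing partner of a matched IDH1 knockdown line; potency is the fitted concentration of half-maximal effect; 0% = DMSO-treated cells and -100% = media-only wells without cells; nearly all actives have a fitted effect of over 55% in size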
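HT-1080-NT; 750 cells/well; 5% FBS RPMI; 48 h compound, 37 degrees C; CellTiter-Glo luminescence; curve fitting and curve-class assignment.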
Starred values were filed as active, the others as inactive; i = inactive; ? = inconclusive; . = no result given; ! = not confirmed by another sample. An excerpt weighted towards active compounds, which were near 8.8% of everything screened. Unless noted, calls come from the whole dose curve; as a rule, active = well fitted curve in the direction sought with a large enough effect; inconclusive = small, poorly fitted or top-dose-only effect, or another doubt; inactive = no such curve, though single readings can be large; an effect the other way counts as inactive or inconclusive. Unless noted, % is set by controls: 0 for no effect and ±100 for the full control effect.

SMILES	HT1080 IDH1KD tx	KB-3-1 tox	KB-V1 MDR tox	IL-1B inflam inh	HT1080-NT tox
CCn1c(=N)n(CC(O)COc2ccccc2)c2ccccc21 (configuration not stated)	.	i	i	.	.
O=C(O)c1ccc(NC(C(=O)c2ccccc2)c2ccccc2)cc1 (configuration not stated)	-1.5%	i	i	2.5	-5.3%
C/C(=C\c1ccccc1F)C(=O)c1c(C)cc(C)[nH]c1=O	-1.7%	i	i	-67.6*	0.3%
CC(Oc1ccc(F)cc1)C(=O)N(CCC1=CCCCC1)c1c(N)n(Cc2ccccc2)c(=O)[nH]c1=O (configuration not stated)	?	i	i	-0.6	?
CC(=O)c1ccc(NC(=O)C(C)OC(=O)/C=C/c2ccco2)cc1 (configuration not stated)	?	?	?	87.9	16.4µM*
CCc1nc2c(OCc3ccc(Cl)cc3Cl)cccn2c1N(C)C(=O)CC(C)C	?	?	?	-52.7*	25.9µM*
CCN(C(=O)COC(=O)CCOc1ccc(C(C)(C)C)cc1)c1c(N)n(Cc2ccccc2)c(=O)[nH]c1=O	3.0%	25.9µM*	i	-16.0	5.5%
N#Cc1c(NC(=O)C2CCCO2)sc2c1CCCCCC2 (configuration not stated)	11.1%	i	18.4µM*	-2.2	4.6%
O=C(NCCc1ccccc1)c1ccco1	18.5%	i	i	4.9	17.0%
COc1ccc(NS(=O)(=O)c2cccc(NC(=O)c3ccc(S(=O)(=O)N4CCCCCC4)cc3)c2)cc1	?	20.6µM*	?	-3.2	?
CC(C)(C)c1cc2nc(NCCc3ccc(S(N)(=O)=O)cc3)ccn2n1	-4.9%	i	i	-1.2	-7.8%
Cc1ccc(CSc2ncc(Cl)c(C(=O)Nc3nnc(C)s3)n2)cc1	.	i	i	.	.
Cc1c(Br)c([N+](=O)[O-])nn1CCCC(=O)N1CCN(c2ccccc2)CC1	0.1%	?	20.6µM*	0.0	3.0%
CCCS(=O)(=O)c1nc(S(=O)(=O)c2ccc(C)cc2)c(N2CCOCC2)s1	9.7%	.	.	-73.7*	1.3%
COC(=O)c1cc2nc(-c3ccccc3)cc(C)n2n1	2.1%	i	i	8.6	4.0%
O=C(Nc1ccc2nc(SCCOc3ccccc3)sc2c1)c1cccs1	.	i	i	.	.
O=C1Cc2cc(S(=O)(=O)N3CCN(c4ccc([N+](=O)[O-])cc4)CC3)ccc2N1	.	i	i	.	.
O=C(NCc1cccnc1)c1ccc(COc2ccccc2Br)cc1	-25.4%	i	?	-86.8*	-5.4%
COc1cc(CNCc2ccccn2)ccc1OCc1c(Cl)cccc1Cl	?	i	?	?	?
Cc1cc(-c2ccccc2)nc(N2CCN(c3ccccn3)CC2)n1	-22.5%	i	i	31.7	11.2%
CCOc1ccccc1NC(=O)Nc1cnccn1	21.1%	i	6.51µM*	-27.2	23.8%
COc1ccc(-c2cn(-c3ccc(C)cc3)c(S(=O)(=O)CC(=O)Nc3ccccc3)n2)cc1	.	i	i	.	.
N#C/C(=C\c1cn(CC(=O)N2CCCCC2)c2ccccc12)C(=O)NCc1ccc2c(c1)OCO2	5.6%	i	25.9µM*	-16.8	3.8%
c1ccc(C[n+]2cccc3c4ccccc4ccc32)cc1	?	?	i	-60.4*	?
O=C(c1ccc(-c2ccccc2)cc1)C1CCCN(C(=O)c2ccncc2)C1 (configuration not stated)	-28.8%	i	i	-14.1	-19.2%
SMILES	HT1080 IDH1KD tx	KB-3-1 tox	KB-V1 MDR tox	IL-1B inflam inh	HT1080-NT tox
Cc1ccccc1C(=O)Nc1cccc(C(=O)N/N=C/c2cc(Cl)cc([N+](=O)[O-])c2O)c1	?	?	?	166.2	?
Cc1ccc(CC(=O)Nc2ccc(F)c([N+](=O)[O-])c2)cc1C	4.9%	i	i	-7.2	-0.9%
Cc1cc(N/N=C/c2ccc(Cl)cc2)nc(NCc2ccccc2)n1	-20.7%	i	?	-83.9*	-3.8%
Cc1[nH]n2c(=O)cc(-c3ccccc3Cl)nc2c1-c1ccccc1	.	6.51µM*	i	.	.
Cc1cc(Nc2ccccc2Cl)nc(-c2ccccc2O)n1	?	i	i	-69.9*	-20.9%
CC(C)c1noc2ncc(C(=O)c3cc(Cl)cc(Cl)c3O)cc12	0.5%	?	16.4µM*	11.7	0.7%
COc1ccc(C(=O)/C=C/C(=O)N(CC(=O)NC2CCCCC2)Cc2cccs2)c(O)c1	-11.5%	?	?	-99.5*	-21.5%
O=C(C[n+]1cccc(CNC(=O)c2ccc(OC(F)F)cc2)c1)Nc1cccc(C(F)(F)F)c1	-26.7%	?	?	-70.9*	-22.1%
COc1ccc(NC(=O)Cc2ccc(C)c(C)c2)cc1S(=O)(=O)N1CCCCC1	-8.2%	?	9.2µM*	?	0.4%
Cc1ccc(N(CC(=O)N2CCN(c3cccc(C)c3C)CC2)S(=O)(=O)c2c(C)nn(C)c2C)cc1	.	i	i	.	.
O=C(COC(=O)c1ccccc1C(F)(F)F)NC(=O)NCc1ccco1	18.7%	i	?	12.1	3.0%
CN1CC(c2ccccc2)C2(SC(=S)N(Cc3ccco3)C2=O)C12C(=O)Nc1ccccc12 (configuration not stated)	?	20.6µM*	?	-68.7*	?
O=S(=O)(NCC(Nc1ccc(Cl)cc1)c1ccccc1)c1ccccc1 (configuration not stated)	?	?	18.4µM*!	-92.0*	?
CCc1nc2c(OCCC3CCCCC3)cccn2c1N(C)C(=O)c1ccncc1	7.2%	i	i	20.3	-1.1%
Cc1ccc(S(=O)(=O)NNC(=O)c2c(O)c3ccccc3[nH]c2=O)cc1	20.9%	i	2.59µM*	6.9	8.3%
CCCCCc1c(C)nc(N2CCc3ccccc32)[nH]c1=O	3.3%	?	3.26µM*	4.0	6.2%

Screening data from PubChem.
